Experimental data from PubChem BioAssay AID1159580 (chemical genetic matrix, 2015).
Values joined by “and” are separate entries in the source; they are usually repeats but may differ in a detail not shown here. Equal values may be shown once. Hit rate of the full screen: of about 5,500 compounds, about 2,000 (36%) were called active. About 18% were inconclusive and are not listed. Cut-off read from the data, not from the text of the source: active = normalized growth mostly below about 0.91 (no sharp cut-off); inconclusive = no clear call, values can overlap the other calls; inactive = mostly above about 0.92. The list shows a part of the results.

Experiment: chemical genetic growth profiling, strain panel (AID 1159580);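 note: tested at 20 µM; growth read once vehicle control cultures reached saturation at 30 °C; 1 = growth at the plate median or of vehicle wells; lower values mean less growth of the strain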
Conditions: S. cerevisiae deletion strains, growth OD

Measured: normalized growth

CC(CCc1ccccc1)NC(C)C(O)c1ccc(O)cc1 (stereo not given)
inactive: locus YAL021C, strain ccr4, stronger effect = lower value 0.992 | locus YAL026C, strain drs2, stronger effect = lower value 0.995 | locus YAL030W, strain snc1, stronger effect = lower value 0.999 | locus YAL040C, strain CLN3, stronger effect = lower value 1.01 | locus YBL061C, strain skt5, stronger effect = lower value 0.997 | locus YBR009C, strain hhf1, stronger effect = lower value 1 | locus YBR021W, strain FUR4, stronger effect = lower value 0.997 | locus YBR023C, strain chs3, stronger effect = lower value 1.01 | locus YBR171W, strain sec66, stronger effect = lower value 1.01 | locus YBR229C, strain ROT2, stronger effect = lower value 0.955 | locus YBR231C, strain swc5, stronger effect = lower value 1 | locus YBR279W, strain paf1, stronger effect = lower value 0.995 | locus YCL011C, strain gbp2, stronger effect = lower value 1.01 | locus YCL016C, strain dcc1, stronger effect = lower value 1.01 | locus YCL029C, strain bik1, stronger effect = lower value 0.981 | locus YCL061C, strain MRC1 (second series), stronger effect = lower value 1 | locus YCL061C, strain MRC1, stronger effect = lower value 0.998 | locus YCL069W, strain vba3, stronger effect = lower value 0.998 | locus YCR088W, strain abp1, stronger effect = lower value 1.01 | locus YDL005C, strain med2, stronger effect = lower value 0.999 | locus YDL035C, strain GPR1, stronger effect = lower value 0.977 | locus YDL040C, strain nat1, stronger effect = lower value 1 | locus YDL074C, strain BRE1, stronger effect = lower value 0.953 | locus YDL101C, strain DUN1, stronger effect = lower value 0.978 | locus YDL134C, strain PPH21, stronger effect = lower value 1 | locus YDL185W, strain tfp1, stronger effect = lower value 0.984 | locus YDL192W, strain arf1, stronger effect = lower value 0.992 | locus YDR001C, strain nth1, stronger effect = lower value 0.999 | locus YDR069C, strain doa4, stronger effect = lower value 0.977 | locus YDR101C, strain arx1, stronger effect = lower value 0.998 | locus YDR137W, strain rgp1, stronger effect = lower value 0.989 | locus YDR150W, strain NUM1, stronger effect = lower value 0.984 | locus YDR159W, strain sac3, stronger effect = lower value 0.99 | locus YDR162C, strain NBP2, stronger effect = lower value 0.991 | locus YDR195W, strain ref2 1 | locus YDR297W, strain sur2, stronger effect = lower value 0.993 | locus YDR318W, strain mcm21, stronger effect = lower value 1 | locus YDR334W, strain swr1, stronger effect = lower value 1.01 | locus YDR335W, strain msn5, stronger effect = lower value 0.995 | locus YDR363W, strain ESC2, stronger effect = lower value 0.998 | locus YDR388W, stronger effect = lower value 0.993 | locus YDR392W, strain spt3, stronger effect = lower value 0.963 | locus YDR502C, strain sam2, stronger effect = lower value 1 | locus YEL003W, strain gim4, stronger effect = lower value 0.979 | locus YEL037C, strain rad23, stronger effect = lower value 1 | locus YEL061C, strain CIN8 (second series), stronger effect = lower value 1 | locus YEL061C, strain CIN8, stronger effect = lower value 0.987 | locus YER002W, strain NOP16, stronger effect = lower value 1 | locus YER015W, strain faa2, stronger effect = lower value 0.998 | locus YER016W, strain bim1, stronger effect = lower value 0.999 | locus YER110C, stronger effect = lower value 0.962 | locus YER111C, strain swi4, stronger effect = lower value 0.999 | locus YER155C, strain BEM2 (second series), stronger effect = lower value 1 | locus YER155C, strain BEM2, stronger effect = lower value 0.993 | locus YER167W, strain BCK2, stronger effect = lower value 0.99 | locus YFR010W, strain ubp6, stronger effect = lower value 1 | locus YGL078C, strain dbp3, stronger effect = lower value 0.993 | locus YGL086W, strain mad1, stronger effect = lower value 0.975 | locus YGL167C, strain pmr1, stronger effect = lower value 1 | locus YGL173C, strain kem1, stronger effect = lower value 1.01 | locus YGL227W, strain vid30, stronger effect = lower value 1 | locus YGL240W, strain doc1, stronger effect = lower value 0.993 | locus YGL248W, strain PDE1, stronger effect = lower value 0.97 | locus YGL253W, strain hxk2, stronger effect = lower value 0.997 | locus YGR078C, strain PAC10, stronger effect = lower value 0.981 | locus YGR135W, strain pre9, stronger effect = lower value 0.989 | locus YGR229C, strain SMI1, stronger effect = lower value 0.989 | locus YGR252W, strain gcn5, stronger effect = lower value 0.974 | locus YHR013C, strain ard1, stronger effect = lower value 0.991 | locus YHR027C, strain rpn1, stronger effect = lower value 1.02 | locus YHR030C, strain SLT2, stronger effect = lower value 0.995 and 0.972 | locus YHR079C, strain IRE1 (second series), stronger effect = lower value 1 | locus YHR079C, strain IRE1, stronger effect = lower value 0.959 | locus YHR094C, strain hxt1, stronger effect = lower value 1 | locus YHR129C, strain ARP1, stronger effect = lower value 0.987 | locus YHR142W, strain chs7, stronger effect = lower value 1.01 | locus YHR200W, strain rpn10, stronger effect = lower value 0.997 | locus YIL066C, strain RNR3, stronger effect = lower value 0.988 | locus YIL073C, strain SPO22, stronger effect = lower value 0.979 | locus YIL125W, strain kgd1, stronger effect = lower value 0.989 | locus YIR030C, strain dcg1, stronger effect = lower value 0.983 | locus YJL092W, strain hpr5, stronger effect = lower value 1.01 | locus YJL095W, strain BCK1 (second series), stronger effect = lower value 1.02 | locus YJL095W, strain BCK1, stronger effect = lower value 0.981 and 0.985 | locus YJL115W, strain asf1, stronger effect = lower value 1.01 | locus YJL129C, strain trk1, stronger effect = lower value 0.98 | locus YJL134W, strain LCB3, stronger effect = lower value 0.993 | locus YJL154C, strain vps35, stronger effect = lower value 0.996 | locus YJL164C, strain tpk1, stronger effect = lower value 0.992 | locus YJL166W, strain qcr8, stronger effect = lower value 1 | locus YJL168C, strain set2, stronger effect = lower value 0.991 | locus YJL187C, strain SWE1 (second series), stronger effect = lower value 0.982 | locus YJL187C, strain SWE1, stronger effect = lower value 1 | locus YJR043C, strain POL32, stronger effect = lower value 1 | locus YJR066W, strain TOR1, stronger effect = lower value 0.925
